{"source": "PubChem BioAssay AID504332", "about": "(National Center for Advancing Translational Sciences (NCATS), 2011)", "note": "About 31,000 (8.9%) of roughly 350,000 compounds were called active. Roughly 15% stayed inconclusive and do not appear here. The list comes from a sample in which actives are over-represented; it also holds similar structures and randomly drawn compounds. A call without a number means that no potency is given here. A number with no mark means an inactive call. Calls come from the whole dose curve; as a rule, active = well fitted inhibition curve with a large enough effect; inconclusive = small, poorly fitted or top-dose-only effect; inactive = no such curve, though single readings can be large or run the other way. Potency is the fitted concentration of half-maximal effect.", "data": [{"target": "Histone-lysine N-methyltransferase EHMT2 (Homo sapiens) (UniProt Q96KQ7)", "sequence (Q96KQ7 913-1193 limits assumed)": "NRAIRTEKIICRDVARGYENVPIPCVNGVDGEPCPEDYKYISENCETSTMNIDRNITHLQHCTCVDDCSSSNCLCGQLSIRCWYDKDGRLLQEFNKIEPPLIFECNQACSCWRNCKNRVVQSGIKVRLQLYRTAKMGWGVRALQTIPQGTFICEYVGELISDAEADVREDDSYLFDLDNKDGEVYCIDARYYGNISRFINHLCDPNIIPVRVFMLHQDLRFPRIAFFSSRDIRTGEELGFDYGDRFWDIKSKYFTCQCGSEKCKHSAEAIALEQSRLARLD", "assay": "qHTS Assay for Inhibitors of Histone Lysine Methyltransferase G9a; note: nearly all actives have a fitted effect of over 75% in size", "details": "G9a H3K9 monomethylation, AlphaScreen, 2 h; series mostly up to 59 µM", "excerpt": "Methylated lysines, on the N-terminal tails of histone proteins serve as epigenetic markers to recruit factors that can then modify local chromatin structure to lead to functional consequences. G9a and other members of the SUV39 family of the SET domain-containing superfamily of histone lysine methyltransferases (HMT) have been identified to specifically methylate Lys9 of histone H3 (H3K9). G9a catalyzes the mono- and di-methylation of H3K9 in mammalian euchromatic regions, where the resulting H3K9me2 is indicative of transcriptional repression. […] The inhibition of G9a will result in transcriptional activation and work synergistically with DNA methyltransferase and histone deacetylase inhibitors, to kill cancer cells. This qHTS assay for identification of G9a inhibitors is a chemiluminescence based AlphaScreen (PerkinElmer). Methylation of biotinylated-histone peptide is measured through specific antibody-based detection, in conjunction with streptavidin-coated donor and anti-IgG antibody-coated acceptor beads. The method is particularly well suited for detection of inhibitors acting by the desired histone peptide competitive mechanism and is applicable to testing other HMTs. Although AlphaScreen has significant advantages with its utility in a variety of epigenetic target assays, the primary screening data provided in this deposition should be used with caution due to the prevalence of screening artifacts. An AlphaScreen counterscreen is highly recommended to be run against any putative actives to eliminate non specific artifacts. Alternatively, one can use other AlphaScreen assays in PubChem to filter out promiscuous hits. Quinn et al. A chemiluminescence-based method for identification of histone lysine methyltransferase inhibitors. Mol Biosyst 6(5): 782-8. 2010. PMID: 20567762 [2] Baell,Holloway. New substructure filters for removal of pan assay interference compounds (PAINS) from screening libraries and for their exclusion in bioassays. J Med Chem. 53(7):2719-40. 2010. PMID: 20131845 NIH Molecular Libraries Probe Production Network [MLPCN] NIH Chemical Genomics Center [NCGC] Structural Genomics Consortium (SGC) NIH Grant: 5U54 MH084681-02\nTo each well of a 1,536w plate, 2ul of HMT enzyme (final 20nM) were added, using a nanoliter dispenser. The G9a- and GLP-inhibitor BIX-01294 (CID: 25150857) are used as an intraplate control, with a 16-point titration in duplicate. A Kalypsys pin-tool transferred 23nl of library compound solution in DMSO to each well. Following a 15 min incubation of enzyme with compounds at room temperature, 1ul mixture of b-H3K9 peptide substrate (final 500nM) and SAM cofactor (final 20uM) were added. Reactions were allowed to proceed at room temperature for 2 hours. Methylated b-H3K9 peptide product was detected with 0.5 ug/mL rabbit polyclonal anti-monomethyl histone H3K9 antibody (Abcam Inc., Cambridge, MA) and 20 ug/mL each streptavidin-coated donor and anti-rabbit IgG acceptor AlphaScreen beads. Antibody and beads were added in a 1ul dispense, for a final volume of 4ul, and plates were incubated, protected from the light, for 10 min at room temperature. Microplates were then read on an EnVision multilabel plate reader using the 1,536 plate HTS AlphaScreen aperture (excitation time 80 ms, measurement time 240 ms).", "values": [{"smiles": "Cc1cccc(NC(=S)N2CCC(c3nc4ccccc4s3)CC2)c1", "activity, negative = inhibition": "30.9% [at 0.501 µM]"}, {"smiles": "O=C(CN1CCc2ccccc21)NC(c1ccccc1)c1ccccc1", "Potency": "39.8 µM (active)"}, {"smiles": "CC1CCCC(NC(=O)COC(=O)[C@@H]2CC(O)CN2S(=O)(=O)c2ccc3c(c2)OCCO3)C1C", "note": "(stereo not given in full)", "Potency": "inactive"}, {"smiles": "Cc1cccc(OCc2ccc(C(=O)Nc3ccc(F)cc3)cc2)c1", "Potency": "inactive"}, {"smiles": "CCOCCCNc1nc(-c2ccccc2)nc2ccccc12", "Potency": "inactive"}, {"smiles": "COc1cccc(-c2nc(S(=O)(=O)c3ccc(C)cc3)c(NCc3ccccc3)o2)c1", "Potency": "inactive"}, {"smiles": "COc1cccc(N2CCN(S(=O)(=O)c3cc(Br)cc4c3N(C(=O)C3CC3)CC4)CC2)c1", "Potency": "7.94 µM (active)"}, {"smiles": "CC(C)(C)c1ccc(OCC(=O)N2CCC(c3nc4ccccc4s3)CC2)cc1", "Potency": "inactive"}, {"smiles": "COc1cccc(-c2nc(S(=O)(=O)c3ccccc3)c(N3CCOCC3)o2)c1", "activity, negative = inhibition": "-43% [at 12.7 µM]"}, {"smiles": "CC(C)c1ccc(/C=C/C(=O)NCCCN2CCOCC2)cc1", "Potency": "inactive"}, {"smiles": "Cc1nn(-c2ccc([N+](=O)[O-])cc2)c(N)c1-c1ccccc1", "Potency": "inactive"}, {"smiles": "O=C(c1cc2cc(F)ccc2[nH]1)N1CCN(c2ccc(F)cc2)CC1", "Potency": "inactive"}, {"smiles": "Cc1ccc(/C=C(\\C#N)C(=O)Nc2cc(C)ccc2C)cc1", "Potency": "inactive"}, {"smiles": "Cc1cc(C)cc(Nc2ncnc3onc(-c4ccc(F)cc4)c23)c1", "Potency": "inactive"}, {"smiles": "CC1CCCCC1NC(=O)c1cn(C)c2ccc(S(=O)(=O)N3CCOCC3)cc2c1=O", "note": "(stereo not given)", "activity, negative = inhibition": "-4.36% [at 102 µM]"}, {"smiles": "Cn1cccc1Cc1nnc(SCC(=O)NCCc2ccccc2)n1-c1ccc(F)cc1", "Potency": "56.2 µM (active)"}, {"smiles": "Cc1cccc(S(=O)(=O)N2CN(CC3CCCO3)c3nc4ccccc4nc32)c1", "note": "(stereo not given)", "Potency": "50.1 µM (active)"}, {"smiles": "CCc1cc(C(=O)Nc2nnc(C3CC3)s2)sc1C", "activity, negative = inhibition": "5.21% [at 12.7 µM]"}, {"smiles": "COc1ccc(C)cc1NC(=O)CN(C)S(=O)(=O)c1ccc2c(c1)n(C)c(=O)c(=O)n2C", "Potency": "inactive"}, {"smiles": "Cc1cc(OCCCN2CCN(Cc3ccccc3)CC2)ccc1[N+](=O)[O-]", "Potency": "8.91 µM (active)"}, {"smiles": "CCCC(=O)C1CCN(Cc2ccccc2)CC1", "activity, negative = inhibition": "-1.84% [at 102 µM]"}, {"smiles": "c1ccc(-n2nnnc2N2CCOCC2)cc1", "Potency": "inactive"}, {"smiles": "CCc1ccc(N(C(=O)c2csnn2)C(C(=O)NC2CCCCC2)c2cccnc2)cc1", "note": "(stereo not given)", "Potency": "inactive"}, {"smiles": "CCOC(=O)c1c(NC(=O)NC(C)(C)C)sc2c1CCN(C)C2", "Potency": "inactive"}, {"smiles": "CCS(=O)(=O)N1Cc2ccccc2CC1C(=O)Nc1ccc(OC)cc1OC", "note": "(stereo not given)", "Potency": "inactive"}, {"smiles": "CCC(C)NC(=O)Cn1c(=O)n(-c2ccc(Cl)cc2)c(=O)c2c3c(sc21)CCCC3", "note": "(stereo not given)", "Potency": "inactive"}, {"smiles": "CC(=O)Nc1ccc(OCC(=O)NCc2ccc(C)cc2)cc1", "Potency": "inactive"}, {"smiles": "S=C(NN=C1CCN(Cc2ccccc2)CC1)NC1CCCCC1", "Potency": "50.1 µM (active)"}, {"smiles": "Cc1ccc(S(=O)(=O)N2CCC(C(=O)OCC(=O)N(C)c3ccccc3)CC2)cc1C", "Potency": "inactive"}, {"smiles": "CCOC(=O)c1c(NC(=O)CSc2nnc(C)c(=O)[nH]2)sc2c1CCC2", "Potency": "inactive"}, {"smiles": "Cc1ccc(C2NC(C(=O)O)CS2)cc1", "note": "(stereo not given)", "Potency": "31.6 µM (active)"}, {"smiles": "CCCN1C2CCCC1CC(NC(=O)NC13CC4CC(CC(C4)C1)C3)C2", "note": "(stereo not given)", "activity, negative = inhibition": "-2.35% [at 0.501 µM]"}, {"smiles": "CCOC(=O)N1CCN(Cc2nc3ccc([N+](=O)[O-])cc3c(=O)n2-c2cccc(OC)c2)CC1", "Potency": "39.8 µM (active)"}, {"smiles": "COc1cc(C(=O)N2CCN(C(=O)COc3cccc(C)c3)CC2)cc(OC)c1OC", "Potency": "inactive"}, {"smiles": "COc1cccc(/C=C2\\Sc3ccc(C(=O)NCC4CCCO4)cc3N(C)C2=O)c1", "note": "(stereo not given)", "Potency": "inactive"}, {"smiles": "COc1cc2ccccc2cc1C(=O)Nc1ccncc1", "activity, negative = inhibition": "1.4% [at 102 µM]"}, {"smiles": "O=C(NCC(=O)N(CC1CCCO1)C(C(=O)NC1CCCCC1)c1ccccc1)c1ccco1", "note": "(stereo not given)", "activity, negative = inhibition": "10.7% [at 102 µM]"}, {"smiles": "COC(=O)c1ccc(CSc2nncn2N)cc1", "Potency": "inactive"}, {"smiles": "S=c1[nH]nc(-c2ccncc2)n1/N=C/c1ccccc1Cl", "Potency": "1.41 µM (active)"}, {"smiles": "Cc1ccc(CNC(=O)Cn2cnc(S(=O)(=O)N3CCCCC3)c2)o1", "Potency": "inactive"}, {"smiles": "CCOC(=O)C1CCN(c2ccc(C(=O)O)cc2[N+](=O)[O-])CC1", "Potency": "inactive"}, {"smiles": "CC(=O)NC(CC(=O)O)c1ccc(F)cc1", "note": "(stereo not given)", "Potency": "inactive"}, {"smiles": "CC(C)Cn1c(N)c(C(=O)COC(=O)C2CCCN2C(=O)c2cccs2)c(=O)n(C)c1=O", "note": "(stereo not given)", "Potency": "inactive"}, {"smiles": "COc1cccc(-n2c(=S)sc3c(=O)n(-c4ccccc4C)c(SCC(=O)O)nc32)c1", "Potency": "inactive"}, {"smiles": "CC(C)n1ncc2c(C(=O)NCc3ccccc3CN(C)C)cc(C3CC3)nc21", "Potency": "inactive"}, {"smiles": "COc1ccc(-c2nc3ccccc3c(=O)n2CCc2ccc(O)cc2)cc1", "Potency": "inactive"}, {"smiles": "O=C(COc1ccccc1F)NNC(=O)c1ccc(N2CCCCC2)c([N+](=O)[O-])c1", "Potency": "inactive"}, {"smiles": "CCOC(=O)C1(Cc2ccccc2C)CCCN(C(=O)c2ccc(COC)o2)C1", "note": "(stereo not given)", "Potency": "inactive"}, {"smiles": "COc1ccccc1N1CCN(C2C(=O)c3ccccc3N2C(C)=O)CC1", "note": "(stereo not given)", "Potency": "inactive"}, {"smiles": "Cn1c(=O)[nH]c(=O)c2c1nc(N1CCCCCC1)n2CC(=O)c1ccccc1", "Potency": "inactive"}, {"smiles": "Cc1ccc(N/C=C/C(=O)c2ccccc2)cc1C", "Potency": "inactive"}, {"smiles": "Cc1cc(N2CCOCC2)nc2ccc(NC(=S)N3CCN(Cc4ccccc4)CC3)cc12", "Potency": "50.1 µM (active)"}, {"smiles": "COc1ccc(-c2nnc3ccc(SCc4ccccc4)nn23)cc1", "Potency": "70.8 µM (active)"}, {"smiles": "O=C(CSc1nnc(-c2cccs2)n1-c1ccccc1)N1CCN(C(=O)c2ccco2)CC1", "Potency": "7.08 µM (active)"}, {"smiles": "COc1ccc(CCNC(=O)CCCCn2c(=O)c3ccccc3n(Cc3ccccc3C)c2=O)cc1OC", "Potency": "inactive"}, {"smiles": "CN(C(=O)Cn1nnc(-c2ccc(F)cc2)n1)C1CCS(=O)(=O)C1", "note": "(stereo not given)", "activity, negative = inhibition": "14.1% [at 12.7 µM]"}, {"smiles": "COc1ccc(S(=O)(=O)N2CCCCC2)cc1NC(=O)c1cc([N+](=O)[O-])ccc1N1CCOCC1", "Potency": "inactive"}, {"smiles": "CCCSc1ncc(Cl)c(C(=O)Nc2sc3c(c2C(=O)NCCOC)CCCC3)n1", "Potency": "inactive"}, {"smiles": "CCN1C(=NCCc2cccnc2)N[C@@H](c2ccccc2)[C@H](C(=O)OC)[C@H]1C", "activity, negative = inhibition": "-5.2% [at 12.7 µM]"}, {"smiles": "COc1ccc(C2CC(=O)Nc3cc(C)c(C)cc32)c(OC)c1OC", "note": "(stereo not given)", "Potency": "inactive"}]}]}
